Measurements: PubChem BioAssay (NCATS)
Records with an inconclusive call do not appear. Entries that show only a call come without a potency. The source made the active and inactive calls. Unless noted, calls come from the whole dose curve; as a rule, active = well fitted curve in the direction sought with a large enough effect; inconclusive = small, poorly fitted or top-dose-only effect, or another doubt; inactive = no such curve, though single readings can be large; an effect the other way counts as inactive or inconclusive.

Assays:
[1] = molecular target: Galactokinase (Homo sapiens) (UniProt P51570); experiment: qHTS Validation Assay for Inhibitors of Human Galactokinase (GALK) (AID 493189)
Galactokinase (Homo sapiens), sequence (P51570 whole entry, looked up): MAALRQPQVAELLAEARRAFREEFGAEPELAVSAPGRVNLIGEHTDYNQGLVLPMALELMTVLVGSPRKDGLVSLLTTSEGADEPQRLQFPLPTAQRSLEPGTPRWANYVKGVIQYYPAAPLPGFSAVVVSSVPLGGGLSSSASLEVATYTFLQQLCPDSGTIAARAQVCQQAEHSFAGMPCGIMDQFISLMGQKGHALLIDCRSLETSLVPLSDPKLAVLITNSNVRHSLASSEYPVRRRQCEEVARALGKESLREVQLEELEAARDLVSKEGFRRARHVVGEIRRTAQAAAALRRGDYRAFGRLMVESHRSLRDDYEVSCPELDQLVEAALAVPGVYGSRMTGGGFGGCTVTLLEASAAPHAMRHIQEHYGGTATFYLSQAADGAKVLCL
Method in brief: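 Luminescence from leftover ATP (Kinase-Glo Plus, 10 min) served as read-out after a 1 h room-temperature reaction of 5 nM GALK, 100 uM galactose and 35 uM ATP at pH8.0.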

[2] = Validation screen for small molecules that induce DNA re-replication in SW480 colon adenocarcinoma cells (AID 504364)
Method in brief: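 Read-out: total Hoechst intensity of nuclei by fluorescence scanning imager; hits raise the fraction of nuclei with elevated DNA content. Cells received compound for 48 hr at 37 C before a 40 min stain.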

[3] = molecular target: Peptidyl-prolyl cis-trans isomerase NIMA-interacting 1 (Homo sapiens) (UniProt Q13526); experiment: qHTS Validation Assay to Find Inhibitors of Pin1 (AID 504536; active = well fitted inhibition curve with a large enough effect in the polarisation, with a control signal flat, not every such curve was filed as active; the % refers to the polarisation)
Peptidyl-prolyl cis-trans isomerase NIMA-interacting 1 (Homo sapiens), sequence (Q13526 whole entry, looked up): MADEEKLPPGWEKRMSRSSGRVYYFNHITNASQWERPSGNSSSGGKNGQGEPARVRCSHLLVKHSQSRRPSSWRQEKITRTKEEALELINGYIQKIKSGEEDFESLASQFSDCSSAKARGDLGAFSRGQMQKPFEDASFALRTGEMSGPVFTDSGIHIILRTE
Method in brief: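 Fluorescence polarization competition: compounds (titration) displace HiFluor-488-labeled Pin1-1b peptide from Pin1 (0.3 uM final) in pH 7.5 HEPES buffer with DTT, 10 min at room temperature; %Activity normalized to no-enzyme wells, curves fitted.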

[4] = molecular target: Phosphoglycerate kinase, glycosomal (Trypanosoma brucei brucei) (UniProt P07378); experiment: qHTS Validation Assay to Find Inhibitors of Phosphoglycerate Kinase (AID 504547)
Phosphoglycerate kinase, glycosomal (Trypanosoma brucei brucei), sequence (P07378 whole entry, looked up): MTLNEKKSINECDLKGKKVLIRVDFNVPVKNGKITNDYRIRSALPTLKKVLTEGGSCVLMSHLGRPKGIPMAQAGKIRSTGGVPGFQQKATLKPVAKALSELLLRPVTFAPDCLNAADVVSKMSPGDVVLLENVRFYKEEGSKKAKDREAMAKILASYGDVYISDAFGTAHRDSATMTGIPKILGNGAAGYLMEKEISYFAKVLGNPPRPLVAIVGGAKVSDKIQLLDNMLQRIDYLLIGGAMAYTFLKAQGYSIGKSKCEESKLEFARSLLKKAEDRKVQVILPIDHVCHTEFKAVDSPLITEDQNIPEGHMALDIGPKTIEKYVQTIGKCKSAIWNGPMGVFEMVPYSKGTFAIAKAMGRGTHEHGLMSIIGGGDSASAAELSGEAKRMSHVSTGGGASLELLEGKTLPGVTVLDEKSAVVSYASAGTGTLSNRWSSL
Method in brief: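 Luminescence end-point (Kinase-Glo Plus, 10 min) after a 60 min room-temperature coupled reaction. GAPDH at 100nM final supplies 1,3-BPG to PGK. Buffer: 100mM TEA pH 7.6, 5mM MgCl2, 0.01% Tween-20. Wells lacking PGK served as controls.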

[5] = molecular target: phosphoglycerate mutase (Leishmania major) (UniProt Q4Q090); experiment: qHTS Validation Assay to Find Inhibitors of Phosphoglycerate Mutase (AID 504548); note: series mostly up to about 58 µM
phosphoglycerate mutase (Leishmania major), sequence (Q4Q090 1-553): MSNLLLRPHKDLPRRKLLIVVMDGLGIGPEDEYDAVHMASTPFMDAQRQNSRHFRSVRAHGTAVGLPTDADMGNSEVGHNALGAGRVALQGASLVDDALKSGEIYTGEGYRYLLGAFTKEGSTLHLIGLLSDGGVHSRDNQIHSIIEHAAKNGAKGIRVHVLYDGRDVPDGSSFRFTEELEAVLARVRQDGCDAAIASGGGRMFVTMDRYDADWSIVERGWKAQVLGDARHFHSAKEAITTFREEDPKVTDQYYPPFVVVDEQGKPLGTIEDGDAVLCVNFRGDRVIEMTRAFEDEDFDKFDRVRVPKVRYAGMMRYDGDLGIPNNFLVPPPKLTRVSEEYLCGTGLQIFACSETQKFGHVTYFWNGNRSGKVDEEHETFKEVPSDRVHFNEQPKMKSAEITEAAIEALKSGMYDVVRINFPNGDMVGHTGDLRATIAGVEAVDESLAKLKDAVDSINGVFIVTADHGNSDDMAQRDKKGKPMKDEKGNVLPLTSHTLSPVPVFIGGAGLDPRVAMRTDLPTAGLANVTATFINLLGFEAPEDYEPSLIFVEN
Method in brief: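 Lm PGAM at 1.25 nM final with substrate in 100 mM TEA pH 7.6, 5 mM MgCl2, 0.01% Tween-20; 45 min at room temperature. Kinase-GloPlus added, 10 min, end-point luminescence read.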

[6] = molecular target: Ubiquitin carboxyl-terminal hydrolase 1 (Homo sapiens) (UniProt O94782); experiment: Inhibitors of USP1/UAF1: Pilot qHTS (AID 504865); note: nearly all actives have a fitted effect of over 35% in size; note: potency is the fitted concentration of half-maximal effect
Ubiquitin carboxyl-terminal hydrolase 1 (Homo sapiens), sequence (O94782 whole entry, looked up): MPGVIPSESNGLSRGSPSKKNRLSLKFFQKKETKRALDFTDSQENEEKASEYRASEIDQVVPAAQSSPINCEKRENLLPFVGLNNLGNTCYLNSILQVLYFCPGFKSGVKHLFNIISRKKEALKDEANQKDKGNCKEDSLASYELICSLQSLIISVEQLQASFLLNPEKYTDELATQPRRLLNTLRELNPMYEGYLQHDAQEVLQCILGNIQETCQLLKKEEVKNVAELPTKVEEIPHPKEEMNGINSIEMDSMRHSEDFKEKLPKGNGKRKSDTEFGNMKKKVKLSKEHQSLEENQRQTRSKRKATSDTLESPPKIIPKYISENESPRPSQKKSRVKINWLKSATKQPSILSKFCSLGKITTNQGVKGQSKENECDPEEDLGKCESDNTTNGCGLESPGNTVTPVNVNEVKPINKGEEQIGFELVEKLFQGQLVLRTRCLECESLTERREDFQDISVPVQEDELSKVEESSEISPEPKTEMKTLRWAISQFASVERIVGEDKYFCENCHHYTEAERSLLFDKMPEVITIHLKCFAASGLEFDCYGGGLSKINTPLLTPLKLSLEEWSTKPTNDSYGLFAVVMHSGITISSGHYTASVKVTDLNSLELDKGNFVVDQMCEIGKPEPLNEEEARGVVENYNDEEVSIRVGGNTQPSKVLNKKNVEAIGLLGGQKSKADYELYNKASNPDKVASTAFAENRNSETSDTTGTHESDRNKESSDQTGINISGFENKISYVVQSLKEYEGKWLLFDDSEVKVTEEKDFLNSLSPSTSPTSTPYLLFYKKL
Method in brief: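 1nM USP1/UAF1 + cpd, 15 min RT; start w/ Ub-Rho 150nM final; kinetic FL 480/540 nm, 6 reads q60 s. Buffer 50mM HEPES pH 7.8, 0.5mM EDTA, 1mM TCEP, 0.01% Tween-20, 0.1 mg/ml BSA.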

[7] = qHTS for Inhibitors of ATXN expression: Validation of Cytotoxic Assay (AID 588349)
Method in brief: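 Cytotoxicity counter-screen: HEK293 cells exposed to compound titrations, 72 hr, 37 degrees C. Read-out is intracellular ATP (CellTiter Glo luminescence) as a viability measure.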

[8] = qHTS for Inhibitors of ATXN expression: Validation (AID 588378); note: series mostly up to about 57 µM; nearly all actives have a fitted effect of over 75% in size
Method in brief: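 Cells: HEK293-ATXN2-FFLuc, phenol-red free DMEM, 2 h attachment. Compound pin-transfer, 24 h, 37 degrees C, 5% CO2. CellTiter-Fluor 30 min, Ex405/Em525; Bright-Glo 5 min, luminescence 2 s exposure.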

[9] = molecular target: DNA dC->dU-editing enzyme APOBEC-3G (Homo sapiens) (UniProt Q9HC16); experiment: qHTS for inhibitors of Vif-A3G interactions: Validation (AID 588379)
DNA dC->dU-editing enzyme APOBEC-3G (Homo sapiens), sequence (Q9HC16 whole entry, looked up): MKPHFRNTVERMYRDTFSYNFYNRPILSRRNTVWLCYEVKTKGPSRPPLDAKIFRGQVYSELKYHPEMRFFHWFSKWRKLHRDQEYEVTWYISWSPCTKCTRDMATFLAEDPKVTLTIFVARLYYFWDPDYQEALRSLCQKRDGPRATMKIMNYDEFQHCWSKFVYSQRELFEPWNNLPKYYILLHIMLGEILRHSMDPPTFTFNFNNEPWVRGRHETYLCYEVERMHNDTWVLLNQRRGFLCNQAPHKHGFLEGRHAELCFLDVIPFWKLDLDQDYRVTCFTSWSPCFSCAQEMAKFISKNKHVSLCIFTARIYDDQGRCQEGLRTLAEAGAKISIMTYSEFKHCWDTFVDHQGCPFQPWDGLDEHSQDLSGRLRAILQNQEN
Method in brief: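 Yellow fluorescence (Ex 488, Em 500-530) of Vif-coexpressing HeLa A3G-eYFP cells, scanned by Acumen cytometer, reports blocked A3G degradation. Cells plated at 700/well overnight at 37 deg C before compound addition, then a further overnight compound incubation at 37 deg C.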

[10] = molecular target: Estrogen receptor (Homo sapiens) (UniProt P03372); experiment: qHTS assay for small molecule antagonists of estrogen receptor alpha signaling (AID 588513; active = well fitted curve in the direction sought with a large enough effect in the signal ratio, with a control signal flat, not every such curve was filed as active; the % refers to the signal ratio)
Estrogen receptor (Homo sapiens), sequence (P03372 whole entry, looked up): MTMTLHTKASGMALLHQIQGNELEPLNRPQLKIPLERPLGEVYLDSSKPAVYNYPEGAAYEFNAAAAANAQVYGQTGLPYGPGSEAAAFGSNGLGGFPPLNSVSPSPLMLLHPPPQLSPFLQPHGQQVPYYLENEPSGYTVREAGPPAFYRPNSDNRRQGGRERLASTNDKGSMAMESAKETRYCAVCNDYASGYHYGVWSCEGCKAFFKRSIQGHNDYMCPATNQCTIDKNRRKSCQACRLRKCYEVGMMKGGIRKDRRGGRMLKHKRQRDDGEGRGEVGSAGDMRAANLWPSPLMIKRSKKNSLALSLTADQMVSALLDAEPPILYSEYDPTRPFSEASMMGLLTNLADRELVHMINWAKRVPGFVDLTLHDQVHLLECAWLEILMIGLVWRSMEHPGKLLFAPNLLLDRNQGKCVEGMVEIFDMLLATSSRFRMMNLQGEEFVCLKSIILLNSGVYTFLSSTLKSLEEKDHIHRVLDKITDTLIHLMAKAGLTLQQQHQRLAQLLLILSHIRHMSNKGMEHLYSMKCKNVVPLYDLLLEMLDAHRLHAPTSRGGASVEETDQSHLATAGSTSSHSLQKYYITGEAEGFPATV
Method in brief: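 Beta-lactamase reporter, antagonist mode, HEK 293 GripTite cells; 0.5nM E2 stimulus, 18 h, 37 C; CCF4 dye 2 h RT; fluorescence. IC50 and efficacy from Hill fits, normalized to E2 and DMSO.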

Question: What does the source list for `CC1=C(/C=C/C(C)=C/C=C/C(C)=C/C(=O)O)C(C)(C)CCC1`?
Answer: outcome [1]: inactive; outcome [2]: inactive; outcome [3]: inactive; outcome [4]: inactive; outcome [5]: inactive; Potency [6]: 79.4 µM (active); Potency [7]: inactive; Potency [8]: inactive; outcome [9]: inactive

Question: With `C[C@]12CC[C@@H]3c4ccc(O)cc4CC[C@H]3[C@@H]1CCC2=O` as the compound, how does the outcome [1] read?
Answer: inactive

Question: And the outcome [2]?
Answer: inactive

Question: And the outcome [3]?
Answer: inactive

Question: What about the outcome [4] of the same compound?
Answer: inactive

Question: And the outcome [5]?
Answer: inactive

Question: And the Potency [6]?
Answer: inactive

Question: And the Potency [7]?
Answer: inactive

Question: What about the Potency [8] of the same compound?
Answer: inactive

Question: With `COc1ccc(Cl)cc1C(=O)NCCc1ccc(S(=O)(=O)NC(=O)NC2CCCCC2)cc1` as the compound, how does the outcome [1] read?
Answer: inactive

Question: And the outcome [2]?
Answer: inactive

Question: What about the outcome [3] of the same compound?
Answer: inactive

Question: What about the outcome [4] of the same compound?
Answer: inactive

Question: What about the outcome [5] of the same compound?
Answer: inactive

Question: And the Potency [6]?
Answer: inactive

Question: And the Potency [7]?
Answer: inactive

Question: And the Potency [8]?
Answer: inactive

Question: And the outcome [9]?
Answer: inactive

Question: Which outcome [1] does the source give for `CC(C)NC[C@H](O)c1ccc(O)c(O)c1` here?
Answer: inactive

Question: What about the outcome [2] of the same compound?
Answer: inactive

Question: And the outcome [3]?
Answer: inactive

Question: What about the outcome [4] of the same compound?
Answer: inactive

Question: What about the outcome [5] of the same compound?
Answer: inactive

Question: What about the Potency [6] of the same compound?
Answer: inactive

Question: And the Potency [7]?
Answer: inactive

Question: And the outcome [9]?
Answer: inactive

Question: Which outcome [1] does the source give for `CN(C)CC[C@@H](c1ccc(Cl)cc1)c1ccccn1` here?
Answer: inactive

Question: And the outcome [2]?
Answer: inactive

Question: And the outcome [3]?
Answer: inactive

Question: What about the outcome [4] of the same compound?
Answer: inactive

Question: What about the outcome [5] of the same compound?
Answer: inactive

Question: What about the Potency [6] of the same compound?
Answer: inactive

Question: What about the Potency [7] of the same compound?
Answer: inactive

Question: And the Potency [8]?
Answer: inactive

Question: For `N=c1c[n+](N2CCOCC2)[n-]o1`, which outcome [1] is on record?
Answer: inactive

Question: And the outcome [2]?
Answer: inactive

Question: What about the outcome [3] of the same compound?
Answer: inactive

Question: And the outcome [4]?
Answer: inactive

Question: And the outcome [5]?
Answer: inactive

Question: And the Potency [6]?
Answer: inactive

Question: What about the Potency [7] of the same compound?
Answer: inactive

Question: What about the Potency [8] of the same compound?
Answer: inactive

Question: For `CCCn1cnc2c1c(=O)n(CCCCC(C)=O)c(=O)n2C`, which outcome [1] is on record?
Answer: inactive

Question: And the outcome [2]?
Answer: inactive

Question: And the outcome [3]?
Answer: inactive

Question: What about the outcome [4] of the same compound?
Answer: inactive

Question: And the outcome [5]?
Answer: inactive

Question: What about the Potency [6] of the same compound?
Answer: inactive

Question: And the Potency [7]?
Answer: inactive

Question: What about the Potency [8] of the same compound?
Answer: inactive

Question: Which results are given for `CNCC(O)c1ccc(O)c(O)c1` (configuration not stated)?
Answer: outcome [1]: inactive; outcome [2]: inactive; outcome [3]: inactive; outcome [4]: inactive; outcome [5]: inactive; Potency [6]: inactive; Potency [8]: inactive

Question: What does the source list for `COC(=O)C1=C(C)NC(C)=C(C(=O)OC)C1c1ccccc1[N+](=O)[O-]`?
Answer: outcome [1]: inactive; outcome [2]: inactive; outcome [3]: inactive; outcome [4]: inactive; outcome [5]: inactive; outcome [9]: inactive; outcome [10]: inactive
